In PubChem BioAssay (Tox21):
Records with an inconclusive call do not appear. Calls of active or inactive are those of the source. Unless noted, calls come from the whole dose curve.

Experiments:
[1] = Nuclear factor erythroid 2-related factor 2/antioxidant responsive element (Nrf2/ARE) small molecule agonists: qHTS cell viability counter screen in human keratinocytes (AID 1919968; active = well fitted curve in the direction sought with a large enough effect in the repeat runs; an effect the other way counts as inactive or inconclusive; note: nearly all actives have a fitted effect of over 55% in size)
How it was run: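 Seed 1,500 KeratinoSens cells per well, then incubate 5 h at 37 C/5% CO2. Add compounds in DMSO and incubate 23 h. Add CellTiter-Fluor, wait 1 h and read fluorescence.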

[2] = Nuclear factor erythroid 2-related factor 2/antioxidant responsive element (Nrf2/ARE) small molecule agonists: luciferase reporter gene qHTS assay in human keratinocytes (AID 1919969); note: nearly all actives have a fitted effect of over 35% in size; note: potency is the fitted concentration of half-maximal effect
[3] = target: Gonadotropin-releasing hormone receptor (Homo sapiens) (UniProt P30968); test: Human gonadotropin-releasing hormone receptor (GnRHR) small molecule agonists, calcium flux assay in GnRHR-HEK293 cells (AID 1920063); note: nearly all actives have a fitted effect of over 35% in size
How it was run: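 Cells: HEK293 stably expressing human GnRHR. Steps: overnight (18 h) culture, 1 h calcium dye loading at 37 C, compound addition, kinetic fluorescence read at 480/540 nm. Each compound tested at 15 concentrations in triplicate.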

[4] = target: KiSS-1 receptor (Homo sapiens) (UniProt Q969F8); test: Human kisspeptin (KISS1R) small molecule agonists, calcium flux assay in KISS1R-HEK293 cells (AID 1920064; active = well fitted curve in the direction sought with a large enough effect in the repeat runs; an effect the other way counts as inactive or inconclusive)
How it was run: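 Cells plated and incubated 18 h; dye added, 1 h at 37 C; compounds in DMSO pinned in; signal read at 480/540 nm every second for 3 min. Each compound tested at 15 concentrations in triplicate.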

[5] = G protein-coupled receptor (GPCR) small molecule agonists, calcium flux assay: HEK293 wild type cell line counter screen (AID 1920065)
How it was run: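 Counter-screen of the Tox21 10K library for non-specific calcium release: dye-loaded cells received compounds in DMSO and were monitored by kinetic fluorescence (480/540 nm, 3 min). Fifteen concentrations, run in triplicate.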

[6] = p53 small molecule agonists, cell-based qHTS assay with human liver microsomes (AID 1963577);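 note: p53 response element beta-lactamase reporter cells with liver microsomes plus NADPH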
How it was run: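 Steps: plate p53RE-bla cells, incubate 5 h at 37 C; add compound in DMSO; add microsomes (0.5 mg/mL final) and NADPH (0.5 mg/mL final); incubate 16 h at 37 C; add LiveBLAzer, 2 h RT; read fluorescence.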

[7] = p53 small molecule agonists, cell-based qHTS assay with rat liver microsomes (AID 1963578)
How it was run: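 Metabolic activation is supplied by rat liver microsomes with NADPH (each 0.5 mg/mL final). p53RE-bla cells incubate with compound 16 h at 37 C; reporter activity is measured by LiveBLAzer fluorescence.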

[8] = p53 small molecule agonists, cell-based qHTS assay with human liver microsomes: qHTS cell viability counter screen (AID 1963579); note: nearly all actives have a fitted effect of over 45% in size
How it was run: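 After the 460/530 nm beta-lactamase read, CellTiter-Glo was added to the same wells and luminescence measured after 30 min at room temperature, giving viability of p53RE-bla cells treated 16 h with compounds plus microsomes and NADPH.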

[9] = p53 small molecule agonists, cell-based qHTS assay with rat liver microsomes: qHTS cell viability counter screen (AID 1963580); note: nearly all actives have a fitted effect of over 45% in size
How it was run: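 p53RE-bla HCT-116 cells were exposed 16 h at 37 C to compounds with rat liver microsomes (0.5 mg/mL) and NADPH (0.5 mg/mL). Viability was measured in the same wells as ATP content by CellTiter-Glo luminescence.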

[10] = p53 small molecule agonists, cell-based qHTS assay: qHTS cell viability counter screen (AID 1963581); note: nearly all actives have a fitted effect of over 45% in size
How it was run: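 Cells: HCT-116 with p53 response element-driven beta-lactamase. Treatment: 16 h, 37 C, compounds in DMSO. Read: CellTiter-Glo luminescence after 30 min RT.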

[11] = p53 small molecule agonists, cell-based qHTS assay (AID 1963582; active = well fitted activation curve with a large enough effect in the signal ratio in the repeat runs, not every such curve was filed as active; the % refers to the signal ratio; note: potency is the fitted concentration of half-maximal effect)
How it was run: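 Quantitative HTS in p53RE-bla cells: after a 5 h settling period, compounds delivered in DMSO were left on cells for 16 h at 37 C, and reporter induction was measured as fluorescence following 2 h substrate loading.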

[12] = target: 5-hydroxytryptamine receptor 2A (Homo sapiens) (UniProt P28223); test: 5-hydroxytryptamine receptor 2A (HTR2A) small molecule antagonists, cell-based qHTS assay (AID 1963586); note: nearly all actives have a fitted effect of over 45% in size
How it was run: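 Antagonist-mode intracellular calcium assay: DOI (4 nM) added after 5 min compound pre-incubation at room temperature to dye-loaded HTR2A-CHO cells. Fluorescence followed for 3 min, sampled every second.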

[13] = target: 5-hydroxytryptamine receptor 2A (Homo sapiens) (UniProt P28223); test: 5-hydroxytryptamine receptor 2A (HTR2A) small molecule agonists, cell-based qHTS assay (AID 1963587); note: nearly all actives have a fitted effect of over 30% in size
How it was run: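 CHO cells stably expressing human HTR2A, plated 18 h, loaded with calcium dye 1 h at 37 C. Agonist mode: compounds added and intracellular calcium fluorescence recorded kinetically for 2 min at 1 sec intervals.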

[14] = target: Muscarinic acetylcholine receptor M1 (Homo sapiens) (UniProt P11229); test: Cholinergic receptor muscarinic 1 (CHRM1) small molecule antagonists, cell-based qHTS assay (AID 1963588); note: nearly all actives have a fitted effect of over 40% in size
How it was run: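 CHRM1-CHO calcium-flux assay, antagonist mode. Cells were seeded 18 h, dye-loaded 1 h at 37 C and given compound for 5 min at RT, then acetylcholine was added at 50nM. FDSS fluorescence was read 3 min; 15 concentrations, three runs.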

[15] = target: Muscarinic acetylcholine receptor M1 (Homo sapiens) (UniProt P11229); test: Cholinergic receptor muscarinic 1 (CHRM1) small molecule agonists, cell-based qHTS assay (AID 1963589); note: nearly all actives have a fitted effect of over 35% in size
How it was run: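 Agonist-mode qHTS in CHO cells stably carrying human muscarinic M1. Intracellular calcium is tracked by fluorescence every second after compound transfer; each compound runs at 15 concentrations in three independent runs.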

[16] = cAMP Responsive Elements (CRE) small molecule agonists, cell-based qHTS assay (AID 1963590)
How it was run: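 Agonist mode qHTS in CRE-bla HEK 293T cells: compounds dosed from DMSO for 3 h at 37 C/5% CO2, followed by LiveBLAzer B/G FRET substrate for 2 h at room temperature.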

[17] = cAMP Responsive Elements (CRE) small molecule antagonists, cell-based qHTS assay (AID 1963591; active = well fitted inhibition curve with a large enough effect in the signal ratio in the repeat runs, not every such curve was filed as active; the % refers to the signal ratio)
How it was run: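 Antagonist mode: test compounds are co-incubated with the adenylyl cyclase activator NKH477 (0.25 uM final) on CRE-bla HEK293T cells for 3 h at 37 °C, followed by LiveBLAzer substrate loading.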

[18] = target: Beta-2 adrenergic receptor (Homo sapiens) (UniProt P07550); test: Adrenergic beta2 receptor (ADRB2) small molecule antagonists, cell-based qHTS assay (AID 1963592); note: series mostly up to about 92 µM; nearly all actives have a fitted effect of over 50% in size
How it was run: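 Cells (CHO, stable ADRB2 overexpression) incubated 18-20hr at 37C; compounds added from DMSO; agonist mix (1nM isoproterenol, 100uM IBMX, 25uM Ro-20-1724) added; 0.5hr RT; d2-cAMP and anti-cAMP-cryptate added; 1hr RT; 665/615 nm read.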

[19] = target: D(2) dopamine receptor (Homo sapiens) (UniProt P14416); test: Dopamine D2 receptor (DRD2) small molecule agonists, cell-based qHTS assay (AID 1963594); note: nearly all actives have a fitted effect of over 35% in size
How it was run: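 HEK293 cells stably expressing human DRD2, pre-treated with PDE inhibitor Ro20-1724 (0.1 mM final) and compound 10 min at room temperature, then stimulated with NKH477 (200nM […]) for 30 min. cAMP read by HTRF (665/620 nm).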

[20] = target: D(2) dopamine receptor (Homo sapiens) (UniProt P14416); test: Dopamine D2 receptor (DRD2) small molecule antagonists, cell-based qHTS assay (AID 1963595; active = well fitted inhibition curve with a large enough effect in the signal ratio in the repeat runs, with a control signal flat; the % refers to the signal ratio; note: potency is the fitted concentration of half-maximal effect)
How it was run: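 HEK293 cells stably expressing DRD2 were preincubated with 0.1 mM Ro20-1724, then with compound for 10 min at room temperature. Cells were stimulated with 200 nM NKH477 plus 12 nM quinpirole for 30 min, and cAMP was read by HTRF.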

Measured: Potency

Chain of Gonadotropin-releasing hormone receptor (Homo sapiens) (P30968 whole entry, looked up): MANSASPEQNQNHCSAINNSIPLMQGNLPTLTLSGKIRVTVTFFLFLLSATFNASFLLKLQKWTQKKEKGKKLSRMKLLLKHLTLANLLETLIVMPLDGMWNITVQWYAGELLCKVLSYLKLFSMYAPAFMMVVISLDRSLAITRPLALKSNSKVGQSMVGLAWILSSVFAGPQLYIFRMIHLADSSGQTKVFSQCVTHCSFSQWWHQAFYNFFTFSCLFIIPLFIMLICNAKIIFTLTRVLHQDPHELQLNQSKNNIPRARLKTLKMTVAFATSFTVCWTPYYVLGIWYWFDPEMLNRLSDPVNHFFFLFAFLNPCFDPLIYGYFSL
Chain of Muscarinic acetylcholine receptor M1 (Homo sapiens) (P11229 whole entry, looked up): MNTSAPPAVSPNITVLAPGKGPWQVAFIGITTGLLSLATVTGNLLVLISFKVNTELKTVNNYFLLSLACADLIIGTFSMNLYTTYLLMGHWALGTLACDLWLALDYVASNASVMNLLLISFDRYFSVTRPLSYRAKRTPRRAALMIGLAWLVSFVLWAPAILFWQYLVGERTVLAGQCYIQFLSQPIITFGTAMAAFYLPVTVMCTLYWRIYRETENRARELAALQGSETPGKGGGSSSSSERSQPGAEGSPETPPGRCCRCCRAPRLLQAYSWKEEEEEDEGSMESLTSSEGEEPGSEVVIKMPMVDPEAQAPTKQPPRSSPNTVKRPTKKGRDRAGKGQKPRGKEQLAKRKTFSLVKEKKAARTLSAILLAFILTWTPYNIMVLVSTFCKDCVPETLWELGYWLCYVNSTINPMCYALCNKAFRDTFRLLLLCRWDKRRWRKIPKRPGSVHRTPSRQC
Chain of D(2) dopamine receptor (Homo sapiens) (P14416 whole entry, looked up): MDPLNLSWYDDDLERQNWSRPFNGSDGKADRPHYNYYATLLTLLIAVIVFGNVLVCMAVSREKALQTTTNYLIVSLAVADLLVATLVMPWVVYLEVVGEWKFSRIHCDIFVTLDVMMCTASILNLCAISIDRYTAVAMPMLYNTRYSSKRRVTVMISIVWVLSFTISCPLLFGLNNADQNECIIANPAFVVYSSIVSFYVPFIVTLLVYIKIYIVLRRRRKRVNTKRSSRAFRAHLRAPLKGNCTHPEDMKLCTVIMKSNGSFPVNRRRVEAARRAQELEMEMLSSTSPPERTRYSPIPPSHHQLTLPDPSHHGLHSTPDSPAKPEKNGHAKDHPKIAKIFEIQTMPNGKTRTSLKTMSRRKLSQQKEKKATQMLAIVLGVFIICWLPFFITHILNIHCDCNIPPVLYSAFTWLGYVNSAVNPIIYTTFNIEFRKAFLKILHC
Chain of 5-hydroxytryptamine receptor 2A (Homo sapiens) (P28223 whole entry, looked up): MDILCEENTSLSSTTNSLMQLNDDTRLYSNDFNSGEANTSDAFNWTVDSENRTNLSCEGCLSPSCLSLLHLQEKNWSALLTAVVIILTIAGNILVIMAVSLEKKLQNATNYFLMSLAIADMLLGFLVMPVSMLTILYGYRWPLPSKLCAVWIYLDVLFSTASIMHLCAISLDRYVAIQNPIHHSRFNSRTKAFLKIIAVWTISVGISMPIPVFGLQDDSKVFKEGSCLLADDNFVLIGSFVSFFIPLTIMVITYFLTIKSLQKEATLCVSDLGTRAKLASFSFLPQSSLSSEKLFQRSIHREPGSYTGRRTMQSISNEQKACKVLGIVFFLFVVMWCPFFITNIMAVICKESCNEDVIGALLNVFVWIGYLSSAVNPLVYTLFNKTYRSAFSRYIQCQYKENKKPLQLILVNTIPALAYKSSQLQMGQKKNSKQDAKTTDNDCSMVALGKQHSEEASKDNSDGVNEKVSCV
Chain of KiSS-1 receptor (Homo sapiens) (Q969F8 whole entry, looked up): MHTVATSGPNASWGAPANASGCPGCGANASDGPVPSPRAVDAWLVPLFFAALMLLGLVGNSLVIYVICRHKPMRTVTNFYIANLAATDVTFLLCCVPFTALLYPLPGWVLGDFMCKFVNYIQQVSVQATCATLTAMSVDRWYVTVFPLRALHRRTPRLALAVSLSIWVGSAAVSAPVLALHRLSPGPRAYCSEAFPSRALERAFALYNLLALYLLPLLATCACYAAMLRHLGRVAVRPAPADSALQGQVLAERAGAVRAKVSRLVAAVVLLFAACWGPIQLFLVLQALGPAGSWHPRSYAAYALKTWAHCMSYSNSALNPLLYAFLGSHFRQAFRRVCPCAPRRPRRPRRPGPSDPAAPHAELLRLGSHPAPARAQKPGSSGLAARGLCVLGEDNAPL
Chain of Beta-2 adrenergic receptor (Homo sapiens) (P07550 whole entry, looked up): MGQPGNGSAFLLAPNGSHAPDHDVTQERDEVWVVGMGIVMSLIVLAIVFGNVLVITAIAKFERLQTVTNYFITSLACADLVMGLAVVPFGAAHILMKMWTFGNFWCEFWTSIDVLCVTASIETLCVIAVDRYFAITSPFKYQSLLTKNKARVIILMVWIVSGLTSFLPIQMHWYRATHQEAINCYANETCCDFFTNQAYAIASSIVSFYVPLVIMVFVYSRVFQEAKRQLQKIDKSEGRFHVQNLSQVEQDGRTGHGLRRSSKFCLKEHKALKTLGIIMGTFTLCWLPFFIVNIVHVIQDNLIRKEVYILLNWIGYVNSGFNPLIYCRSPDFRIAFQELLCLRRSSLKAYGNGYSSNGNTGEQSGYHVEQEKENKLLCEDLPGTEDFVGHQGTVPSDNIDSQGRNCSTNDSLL

C=CC(=O)OCCCCCCCC
inactive: all assays above

CC(C)(C)C(=O)OCOP(=O)(COCCn1cnc2c(N)ncnc21)OCOC(=O)C(C)(C)C
active: [11] 7.93 µM | [20] 13.3 µM
inactive: all other assays above

CCCCCCCCCCCC(=O)OCC(C)OC(=O)CCCCC(=O)O (stereo not given)
inactive: all assays above

C/C=C(\C)C(=O)OCc1ccccc1
inactive: all assays above

COc1ccccc1/C=C/C=O
active: [2] 54.5 µM
inactive: all other assays above

CC(C)c1ccc2c(C(C)C)cc(C(C)C)c(S(=O)(=O)O)c2c1
inactive: all assays above
